Only some compounds are listed: those with a hit (about 4.7% of all), similar ones and a draw of the others.
ADAM17 inh = ADAM17 inhibition, QFRET primary screen. P78536. recombinant ADAM17, EDANS/DABCYL FRET peptide cleavage. inhibition, % at 6.95 µM. 370,000 compounds, 0.83% hits. AID 720648;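 active means inhibition above the mean of compounds lying between control limits plus 3 SD, set per campaign, cut at about 8.5% in these data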
rCAG binder = molecules binding r(CAG) RNA repeats | 370,000 compounds, 1.3% hits | r(CAG) RNA repeat, TO-PRO-1 dye displacement fluorescence | inhibition, % at 3 µM;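 active means inhibition above the plate cutoff, the mean of all test compounds on that plate plus 3 SD, cut at about 35% in these data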;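 further: higher means more dye released from RNA so lower well fluorescence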
DSG3 Ab inh = inhibitors of pemphigus antibody binding to human desmoglein-3; P32926; DSG3-coupled beads, scFv-anti-DSG3-GFP binding, flow cytometry; stronger effect = lower value; binding (percent of control), % at 10 µM; 310,000 compounds, 0.48% hits;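 active means binding more than 3 SD below its plate's average and above zero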
proKLK7 act = activates the human kallikrein-7 zymogen. P49862. purified proKLK7, EDANS-DABCYL substrate fluorescence; 100% is mature enzyme control, 0% vehicle. activation, % at 7 µM. 370,000 compounds, 0.9% hits. AID 652039;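 active means activation above the mean of all tested compounds plus 3 SD, computed per campaign excluding outliers beyond control limits, cut at about 13% in these data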
Target sequence (P49862 whole entry, looked up): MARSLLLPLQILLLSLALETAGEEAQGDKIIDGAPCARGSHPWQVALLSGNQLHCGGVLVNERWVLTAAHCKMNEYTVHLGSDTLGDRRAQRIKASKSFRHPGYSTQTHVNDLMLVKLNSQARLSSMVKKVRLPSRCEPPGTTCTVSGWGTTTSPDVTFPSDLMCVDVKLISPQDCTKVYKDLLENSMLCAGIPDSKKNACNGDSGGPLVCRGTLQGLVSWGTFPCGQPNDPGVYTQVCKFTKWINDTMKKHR
ADAM10 inh = ADAM10 inhibition, QFRET primary screen; O14672; inhibition, % at 7 µM; AID 720582; recombinant ADAM10, EDANS/DABCYL FRET peptide cleavage, 3 h; 370,000 compounds, 0.62% hits;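 active means inhibition above a per-campaign cutoff equal to the mean of compounds falling between control-based bounds plus 3 SD, cut at about 20% in these data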
MPTP block = inhibitors of mitochondrial permeability transition pore; isolated mouse mitochondria, Ca2+ swelling absorbance, 30 min; 360,000 compounds, 1.4% hits; inhibition, % at 10 µM;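 active means inhibition of 50% or more, scaled per plate between neutral and stimulator controls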
ADAM10 confirm = confirmation of inhibitors of human ADAM10. inhibition, % at 6.95 µM. shares compounds with ADAM10 inh. ADAM10 QFRET peptide cleavage, EDANS fluorescence. 2,100 compounds, 1% hits. AID 743208;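 active means inhibition above about 20% chosen separately for each screening run, limit read from the data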
ADAM17 counter = counter-screen for ADAM10 exosite inhibitors: inhibitors of human ADAM17. 2,100 compounds, 0.5% hits. inhibition, % at 6.95 µM. AID 743214. shares compounds with ADAM10 inh. ADAM17 QFRET peptide cleavage, EDANS fluorescence;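 active means mean triplicate inhibition above the solvent-only control wells' mean plus 3 SD, cut at about 12% in these data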
ADAM10 ctr = counter-screen for ADAM17 exosite inhibitors: inhibitors of human ADAM10; 2,900 compounds, 47% hits; shares compounds with ADAM17 inh; inhibition, % at 6.95 µM; AID 743256; recombinant ADAM10, EDANS/DABCYL FRET peptide cleavage, 3 h;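 active means mean inhibition over the triplicate runs exceeds the activity threshold set in the earlier primary screen, cut at about 20% in these data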
ADAM17 confirm = confirmation of inhibitors of human ADAM17. shares compounds with ADAM17 inh. recombinant ADAM17, EDANS/DABCYL QFRET peptide cleavage. inhibition, % at 6.95 µM. 2,900 compounds, 65% hits;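 active means mean inhibition across replicates above the hit cutoff set in the primary screen, cut at about 8.5% in these data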
Numbers stand for hits.

What do the screens show for `COc1cc(OC)cc(-c2nnc(SCc3c(F)cccc3Cl)o2)c1`?
ADAM17 inh: inactive; rCAG binder: inactive; DSG3 Ab inh: inactive; proKLK7 act: inactive; ADAM10 inh: inactive; MPTP block: inactive

How did CC1=C(C(=O)N(C)C)CC(CC(=O)NCCCN(C)C)C(=O)N1CCCN1CCCC1=O (stereo not given) do in these assays?
ADAM17 inh: inactive; rCAG binder: inactive; proKLK7 act: inactive; ADAM10 inh: inactive; MPTP block: inactive

Results for COC(=O)[C@@H]1C[C@@]2(c3ccccc3)c3ccccc3N(S(=O)(=O)c3ccccc3)[C@H]2N1C(=O)CNC/C=C(\C)CCC=C(C)C ?
ADAM17 inh: inactive; rCAG binder: inactive; proKLK7 act: inactive; ADAM10 inh: inactive

How did CCN(CC)C(=O)[C@H]1C[C@H](CC(=O)NCc2cccc(C(F)(F)F)c2)C(=O)N2CCc3c([nH]c4ccc(Cl)cc34)[C@]12C do in these assays?
ADAM17 inh: 10.7; rCAG binder: inactive; DSG3 Ab inh: inactive; proKLK7 act: inactive; ADAM10 inh: 23.2; MPTP block: inactive; ADAM10 confirm: inactive; ADAM17 counter: inactive; ADAM10 ctr: 30.8; ADAM17 confirm: 13.4

How did O=C(O)COc1ccc(NC(=O)c2ccc(NC(=O)c3ccco3)cc2)cc1 do in these assays?
ADAM17 inh: inactive; rCAG binder: inactive; DSG3 Ab inh: inactive; proKLK7 act: inactive; ADAM10 inh: inactive; MPTP block: inactive

How did N#Cc1ccccc1OCC(=O)N1CCN(C(=O)c2ccco2)CC1 do in these assays?
ADAM17 inh: inactive; rCAG binder: inactive; proKLK7 act: inactive; ADAM10 inh: inactive; MPTP block: inactive

How did COc1cc2c(cc1OC)[C@](C)(c1ccccc1)C[C@@H]2NCC=C(C)C do in these assays?
ADAM17 inh: inactive; rCAG binder: inactive; proKLK7 act: inactive; ADAM10 inh: inactive

How did COC(=O)c1c(NC(NC(=O)C(C)C)C(Cl)(Cl)Cl)sc2c1CCCC2 (stereo not given) do in these assays?
ADAM17 inh: 10; rCAG binder: inactive; DSG3 Ab inh: inactive; proKLK7 act: inactive; ADAM10 inh: 22; MPTP block: inactive; ADAM10 confirm: inactive; ADAM17 counter: inactive; ADAM10 ctr: 26; ADAM17 confirm: 16

What do the screens show for `COC(=O)c1ccc(N2CCC(c3cc(-c4ccc(OC)cc4)n[nH]3)CC2)c([N+](=O)[O-])c1`?
ADAM17 inh: 12; rCAG binder: inactive; DSG3 Ab inh: inactive; proKLK7 act: inactive; ADAM10 inh: 29; MPTP block: inactive; ADAM10 confirm: inactive; ADAM17 counter: inactive; ADAM10 ctr: 35; ADAM17 confirm: 18

What do the screens show for `COc1cc(NC(=O)CSc2nc3ccccc3cc2C)c(C(=O)O)cc1OC`?
ADAM17 inh: inactive; rCAG binder: inactive; DSG3 Ab inh: inactive; proKLK7 act: inactive; ADAM10 inh: inactive; MPTP block: inactive

Results for COc1ccc(C(=O)OCC(=O)NCc2ccco2)cc1S(=O)(=O)N1CCN(c2cccc(Cl)c2)CC1 ?
ADAM17 inh: 17; rCAG binder: inactive; DSG3 Ab inh: inactive; proKLK7 act: inactive; ADAM10 inh: 29; MPTP block: inactive; ADAM10 confirm: inactive; ADAM17 counter: inactive; ADAM10 ctr: 28; ADAM17 confirm: 18

Results for Nc1cccc(Oc2c(F)c(F)c(Oc3cccc(N)c3)c(F)c2F)c1 ?
ADAM17 inh: 9.2; rCAG binder: inactive; DSG3 Ab inh: inactive; proKLK7 act: inactive; ADAM10 inh: 23.0; MPTP block: inactive; ADAM10 confirm: inactive; ADAM17 counter: inactive; ADAM10 ctr: 40.8; ADAM17 confirm: 20.4

Results for C[C@H](NC(=O)c1nc[nH]c1C(=O)N[C@@H](Cc1ccccc1)C(=O)OC(C)(C)C)c1ccccc1 ?
ADAM17 inh: 18; rCAG binder: inactive; DSG3 Ab inh: inactive; proKLK7 act: inactive; ADAM10 inh: 37; MPTP block: inactive; ADAM10 confirm: inactive; ADAM17 counter: inactive; ADAM10 ctr: 55; ADAM17 confirm: 28

How did C[C@@H]1CN([C@@H](C)CO)C(=O)c2cc(NC(=O)Nc3ccc(F)cc3)ccc2O[C@@H]1CN(C)Cc1ccc(Oc2ccccc2)cc1 do in these assays?
ADAM17 inh: 11; rCAG binder: inactive; DSG3 Ab inh: inactive; proKLK7 act: inactive; ADAM10 inh: 24; MPTP block: inactive; ADAM10 confirm: inactive; ADAM17 counter: inactive; ADAM10 ctr: 48; ADAM17 confirm: 23

Results for COc1ccc(NC(=O)Cn2nnc(-c3ccccc3)c2COc2ccc3ccccc3c2)cn1 ?
ADAM17 inh: 11.5; rCAG binder: inactive; proKLK7 act: inactive; ADAM10 inh: 20.1; MPTP block: inactive; ADAM10 confirm: inactive; ADAM17 counter: inactive; ADAM10 ctr: 30.9; ADAM17 confirm: 16.7

Results for COCCCNC(=O)C[C@H]1C[C@@]2(C(=O)OC)C(=C[C@H](C(C)(C)C)O[C@@H]2C)N(Cc2cccc3ccccc23)C1=O ?
ADAM17 inh: inactive; rCAG binder: inactive; proKLK7 act: inactive; ADAM10 inh: inactive

Results for CCc1ccc(C(=O)N/N=C(\C)c2ccncc2)s1 ?
ADAM17 inh: inactive; rCAG binder: inactive; DSG3 Ab inh: inactive; proKLK7 act: inactive; ADAM10 inh: inactive; MPTP block: inactive

What do the screens show for `C=CCC[C@@H](Cc1ccc(F)cc1)C(=O)OC[C@@H](NC(=O)[C@@H](CC=C)CC(=O)N(CCO)Cc1ccccc1)c1ccccc1`?
ADAM17 inh: 26; rCAG binder: inactive; DSG3 Ab inh: inactive; proKLK7 act: inactive; ADAM10 inh: 47; MPTP block: inactive; ADAM10 confirm: inactive; ADAM17 counter: inactive; ADAM10 ctr: 44; ADAM17 confirm: 22

Results for CCC1(c2ccc(C)cc2)NC(=O)N(C(C)C(=O)Nc2ccc(N3CCOCC3)cc2)C1=O (stereo not given) ?
ADAM17 inh: inactive; rCAG binder: inactive; DSG3 Ab inh: inactive; proKLK7 act: inactive; ADAM10 inh: inactive; MPTP block: inactive

What do the screens show for `CC(C)(C)NC(=O)C(c1ccc(-c2ccccc2)cc1)N(C[C@H]1CC[C@@H]([C@@H]2CC[C@H](CO)O2)O1)C(=O)c1ccc2ccccc2c1` (stereo not given in full)?
ADAM17 inh: 10.3; rCAG binder: inactive; DSG3 Ab inh: inactive; proKLK7 act: inactive; ADAM10 inh: 21.2; MPTP block: inactive; ADAM10 confirm: inactive; ADAM17 counter: inactive; ADAM10 ctr: inactive; ADAM17 confirm: 10.1

Bioassay records (PubChem BioAssay)
